UBC9 SUMO inh = SUMOylation inhibition; HTRF SUMOylation assay, SAE1/SAE2 + UBC9, in vitro; inhibition, % at 35 µM; 290,000 tested, 0.36% active; AID 2006; in the data active = inhibition above about 50%, passing the limit was not always enough
Target sequence (P63279 whole entry, looked up): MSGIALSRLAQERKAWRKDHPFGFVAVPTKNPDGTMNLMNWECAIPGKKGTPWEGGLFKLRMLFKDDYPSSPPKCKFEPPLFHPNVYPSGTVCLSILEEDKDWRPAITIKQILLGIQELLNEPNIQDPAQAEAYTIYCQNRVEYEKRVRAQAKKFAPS
PHOSPHO1 inh = blocks human PHOSPHO1 phosphatase activity | Q8TCT1 | recombinant PHOSPHO1, absorbance phosphatase assay | inhibition, % at 13.3 µM | 290,000 tested, 1.1% active | AID 1565; in the data active = inhibition above about 60%
Target sequence (Q8TCT1 whole entry, looked up): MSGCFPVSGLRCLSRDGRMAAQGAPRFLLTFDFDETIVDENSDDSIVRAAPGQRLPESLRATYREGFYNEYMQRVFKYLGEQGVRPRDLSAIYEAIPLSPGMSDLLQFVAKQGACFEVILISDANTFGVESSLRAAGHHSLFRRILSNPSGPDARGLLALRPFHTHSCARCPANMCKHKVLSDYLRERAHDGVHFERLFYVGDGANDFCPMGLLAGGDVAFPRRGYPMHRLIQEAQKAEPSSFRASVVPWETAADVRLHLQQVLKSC
NadD inh = inhibitors of Staphylococcus aureus NadD; purified NadD enzyme, colorimetric absorbance read-out; 360,000 tested, 0.78% active; inhibition, % at 20 µM; in the data active = inhibition above about 26%
p-CIP stab down = lowers stability of the mouse p/CIP coactivator protein | 290,000 tested, 0.01% active | decrease of EGFP signal, % at 10 µM | F442A p/CIP-EGFP cells, EGFP fluorescence, 16 h;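 active = EGFP signal decrease of at least 30% at 10 µM or well 3 SD below plate mean, unless failing retest; inactive = the rest, including hits failing retest or dose response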
An asterisk follows results filed as active; ? = inconclusive; · = no result given. Only some compounds are listed: those with a hit (about 1.8% of all), similar ones and a draw of the others.

SMILES	UBC9 SUMO inh	PHOSPHO1 inh	NadD inh	p-CIP stab down
CCOc1ccc2nc3cc(NCc4ccc(OC)cc4)ccc3c(N)c2c1	18.4	32.6	46.8*	-10.6
CC(C)C(NC(=O)C12CC3CC(CC(C3)C1)C2)C(=O)N/N=C/C1=C(N2CCOCC2)C(=C\c2ccc([N+](=O)[O-])cc2)/CC1 (centres undefined)	28.9	-27.0	31.7*	-7.8
Cn1cccc1/C=C1\SC(=Nc2ccccc2)NC1=O	13.0	12.1	-5.0	4.2
CCn1c2ccccc2c2cc(/C=N/n3cn[nH]c3=S)ccc21	-21.5	28.4	7.9	-5.7
CC(C)CNC(=O)COC(=O)c1ccc(F)cc1Cl	8.5	24.9	-2.1	-20.1
CCCCCCCCCCCCCCCC[n+]1cccc2ccccc21	17.8	6.0	53.4*	-1.7
COC(=O)c1ccccc1NC(=O)C(=O)NCc1ccncc1	-11.5	66.2*	-1.3	-1.3
CCOC(=O)c1cc(-c2ccc(/C=C3/C(=O)NC(=O)C(C#N)=C3C)o2)ccc1Cl	8.3	2.9	38.6*	-5.3
O=[N+]([O-])c1ccc(Sc2ccccc2)nc1	7.1	-5.1	-9.0	5.1
Nc1ccc(Oc2ccc3nc(-c4ccccc4)c(-c4ccc([N+](=O)[O-])cc4)nc3c2)cc1	-19.8	8.9	32.0*	-14.4
CC1CCN(Cc2cc(=O)oc3cc(O)c(Cl)cc23)CC1	55.2*	36.0	0.9	0.2
CCOc1ccc(C2=Cc3cc(OC)c(OC)cc3C(=C(Cl)Cl)O2)cc1	-0.4	67.3*	·	-6.0
NS(=O)(=O)c1ccc(-c2ccc(/C=C3\SC(=S)N(C4CCS(=O)(=O)C4)C3=O)o2)cc1 (centres undefined)	8.9	3.3	35.2*	-23.8
Cc1ccc(-n2nc3c(=O)n(CCCC(=O)NCc4ccco4)nc(C)c3c2C)cc1	·	64.0*	2.3	-21.2
CCCCNC(=O)C1(C)CCCCN1C(=O)c1cccs1 (centres undefined)	·	·	1.1	·
Cc1[nH][nH]c(=O)c1C(c1ccc(-c2cccc(Cl)c2)o1)c1c(C)[nH][nH]c1=O	88.3	-88.6	15.5	4.7
COc1ccc(C(=O)Nc2nc(CC(=O)NCc3c(F)cccc3F)cs2)cc1	·	·	-0.5	·
O=C(NNc1cc(Cl)ccc1Cl)C1CCC1	0.7	-1.3	6.9	-2.3
CN(Cc1ccc(Cl)cc1)C(=O)COC(=O)c1ccc(-c2ccc(O)cc2)cc1	·	·	11.1	·
CCn1c(COc2cc(C)cc(C)c2)nnc1SCC(=O)N1CCN(c2ccccc2)CC1	15.8	72.9*	3.2	-8.4
O=C1NN(c2ccc(F)c(Cl)c2)C(=O)/C1=C\c1cccc(OC(=O)c2cccs2)c1	6.2	0.3	30.0*	0.7
CCOC(=O)c1c(N)sc(N)c1C(=O)OCC	11.1	-2.6	6.3	1.6
O=C(C1=C(O)C(=O)N(CCCN2CCOCC2)C1c1ccccn1)c1cc2ccccc2o1 (centres undefined)	10.2	78.9*	7.3	3.6
CCN(c1ccccc1)S(=O)(=O)c1ccc(Cl)c(NC(=O)CN(C)Cc2cccc(F)c2)c1	·	·	15.4	·
O=C1c2cccc3cccc(c23)C(c2nc3ccccc3[nH]2)N1C1CC1 (centres undefined)	·	·	-6.2	·
SMILES	UBC9 SUMO inh	PHOSPHO1 inh	NadD inh	p-CIP stab down
Cc1[nH]c2ccccc2c1C(=O)CN1CCC(C)CC1	12.6	69.5*	-9.0	-5.9
CC(C)c1ccc2[nH]c(O)c(N=NC(=O)c3cccc(S(=O)(=O)Nc4cccc(Cl)c4)c3)c2c1	14.2	29.8	34.8*	-5.0
N#Cc1c(-c2cccc(Br)c2)cc(-c2ccco2)[nH]c1=O	79.3*	15.4	13.5	-12.6
Cn1c(N)c(C(=O)Nc2ccccc2F)sc1=S	6.9	28.5	-10.2	-7.2
CC(=O)Nc1ccc2oc(-c3ccccc3)nc2c1	34.3	8.1	-1.5	4.2
O=C(CCN1C(=O)/C(=C\C=C\c2ccccc2)SC1=S)Nc1ccc(C(=O)O)cc1	25.3	17.4	22.5	-16.5
CCCOc1ccc(F)cc1-c1cc(C(=O)NCc2cccs2)[nH]n1	·	·	-4.6	·
O=S(=O)(O)c1ccc(O)c2cc(Nc3ccccc3)ccc12	·	·	67.9*	·
C=CCCC(=O)Nc1nc(C)c(-c2csc(Nc3ccccc3OC)n2)s1	1.4	76.8*	6.1	2.8
O=C(Nc1ccc(C(O)c2ccccc2)cc1)[C@H]1C[C@H](O)[C@@H](CO)O1 (some centres undefined)	·	·	-0.7	·
COc1ccc(-c2csc(NC(=O)c3ccco3)n2)cc1	-22.8	-35.3	0.6	-15.0
CCOC(=O)c1c(N)sc(=S)c2c1CCC2	14.0	60.2*	7.9	-17.0
CCOc1ccc(C(=O)NNC(=O)c2cc(S(=O)(=O)N3CCOCC3)ccc2Cl)cc1	·	·	2.6	·
COCCN(C(=O)Cc1cccs1)C(C(=O)NC1CCCC1)c1cc(OC)c(OC)c(OC)c1 (centres undefined)	13.2	61.5*	-11.5	-10.4
Cc1ccccc1Nc1nnc(SCc2cc([N+](=O)[O-])cc3c2OCOC3)s1	10.8	90.4*	4.5	-6.8
Nc1ccc2nc(-c3ccccc3)[nH]c2c1	?	0.1	-0.9	10.1
CC(O)c1n(C)c(Cl)c[n+]1C (centres undefined)	-2.1	78.6*	7.0	-7.5
Cc1ccc(C2=NOC(=O)/C2=C\C=C\c2ccccc2)cc1	16.3	8.4	25.9*	-22.7
CC(C)N(C(=O)Nc1ccc2nsnc2c1)C(C)C	99.8*	10.5	·	-9.6
c1ccc(Cc2nnc3sc(-c4ccco4)nn23)cc1	20.9	95.9*	6.5	-20.3
CCCCCCC(=O)Nc1nc(C)c(-c2csc(Nc3cc(OC)ccc3OC)n2)s1	-18.3	76.8*	28.7	5.7
C=CCNc1nnc(SC2CC(=O)N(c3ccc(OC)cc3)C2=O)s1 (centres undefined)	-2.6	92.8*	-5.8	-2.8
O=C(COc1ccc(Br)cc1Br)NC(=S)N1CCCc2ccccc21	10.3	82.7*	4.4	1.1
O=S(=O)(CC(O)COc1ccccc1Cl)c1ccccc1 (centres undefined)	20.5	66.1*	-0.1	-2.7
O=C(CCN1C(=O)/C(=C/C=C/c2ccccc2)SC1=S)Nc1nc2ccccc2s1	15.4	-2.6	42.2*	-1.9
SMILES	UBC9 SUMO inh	PHOSPHO1 inh	NadD inh	p-CIP stab down
Cc1ccccc1NCc1ccc(O)c2ncccc12	-24.3	70.8*	12.2	-3.2
CCC(c1nnnn1-c1ccc2c(c1)OCCO2)N1CCN(c2cc(C)ccc2C)CC1 (centres undefined)	·	·	8.0	·
CCOCCCN1CN(Cc2ccco2)CNC1=S	94.1	-12.2	-2.6	-3.1
O=C(COc1cccnc1[N+](=O)[O-])N1CCc2ccccc2C1	17.8	60.9*	-2.2	-4.1
COc1cc(-c2nn3c(Cc4ccccc4)nnc3s2)cc(OC)c1OC	7.5	76.6*	-8.0	9.6
O=C(O)CCCCCN1C(=O)/C(=C\c2ccc(-c3ccc(Cl)cc3)o2)SC1=S	23.5	-1.5	7.6	-10.7
CCOC(=O)c1ccc(N=c2scc(C)n2CC)cc1	2.7	37.3	6.1	-10.1
COc1ccc(N2CCN(S(=O)(=O)CCNC(=O)c3ccc(Br)o3)CC2)cc1	0.0	64.9*	2.2	-0.2
CCOC(=O)C1CCN(CC(=O)c2c(C)[nH]c3ccccc23)CC1	20.4	-3.3	3.9	-3.9
C=CCc1ccccc1OCC(=O)OCCNC(=O)c1cccnc1	3.9	71.1*	1.1	-3.7
Cc1[nH][nH]c(=O)c1C(c1ccc(-c2ccc(Cl)cc2Cl)o1)c1c(C)[nH][nH]c1=O	90.8*	64.2*	·	-16.3

Screening data (PubChem BioAssay)
